# ERa coact inh: ER-alpha (human) coactivator binding inhibition; P03372; TR-FRET ER-alpha LBD / SRC-1 peptide, estradiol-bound; inhibition, % at 25.6 µM; actives 1.7% (n = 86,000); in the data active means inhibition above about 50%;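 further: 0% = receptor plus peptide control and 100% = peptide only without receptor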
# Target sequence (P03372 whole entry, looked up, the tested form may be a part): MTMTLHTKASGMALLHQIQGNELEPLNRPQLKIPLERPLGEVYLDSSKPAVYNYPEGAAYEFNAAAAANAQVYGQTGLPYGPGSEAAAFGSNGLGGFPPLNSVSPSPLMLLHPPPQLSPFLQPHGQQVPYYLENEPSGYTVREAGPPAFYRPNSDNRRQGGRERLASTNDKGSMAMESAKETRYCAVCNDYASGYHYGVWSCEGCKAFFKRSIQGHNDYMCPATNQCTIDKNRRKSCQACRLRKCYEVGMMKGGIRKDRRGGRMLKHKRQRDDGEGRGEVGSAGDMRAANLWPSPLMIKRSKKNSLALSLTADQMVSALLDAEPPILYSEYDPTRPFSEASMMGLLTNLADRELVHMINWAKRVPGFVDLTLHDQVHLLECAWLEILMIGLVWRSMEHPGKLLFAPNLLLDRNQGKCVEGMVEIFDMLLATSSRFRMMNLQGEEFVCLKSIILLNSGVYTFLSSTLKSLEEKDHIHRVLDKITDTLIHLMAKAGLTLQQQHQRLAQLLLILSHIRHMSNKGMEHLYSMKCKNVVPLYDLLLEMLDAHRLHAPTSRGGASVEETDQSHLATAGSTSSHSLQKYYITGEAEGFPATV
# EphB4 antag: EphB4-ephrin-B2 interaction antagonism; EphB4 LBD / TNYL-RAW-Alexa532 peptide, fluorescence polarization; actives 0.15% (n = 97,000); AID 720; P54760; inhibition, % at 7 µM;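 active means inhibition above the screen-wide mean inhibition plus 3 SD, cut at about 15% in these data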;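 further: 0% = DMSO wells and 100% = excess unlabeled TNYL-RAW peptide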
# ERa coact pot: enhances coactivator binding to human estrogen receptor alpha | coactivator binding (% of control), % at 25.6 µM | AID 639 | TR-FRET ERalpha-LBD/SRC-Cy5 coactivator binding, 2 h; 100 = basal binding, no effect | actives 1.3% (n = 86,000); in the data active means activity above about 200%;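 further: binding measured in presence of low estradiol as agonist stimulus; 0% = peptide alone without receptor and 100% = receptor with peptide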
# ERb coact inh: ER-beta (human) coactivator binding inhibition | Q92731 | TR-FRET ER-beta LBD / SRC1-Cy5 peptide binding; receptor agonist-loaded with 1 µM estradiol | inhibition, % at 25.6 µM | actives 1.3% (n = 86,000) | AID 633;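 active means compounds whose percent inhibition of the receptor-coactivator binding signal exceeds about 50% in the single-dose screen, limit read from the data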;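 further: 0% = receptor plus peptide wells without compound and 100% = peptide-only wells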
# Starred values were filed as active, the others as inactive; nt = no result shown; [ ] = remark or other dose. Only some compounds are listed: those with a hit (about 2.8% of all), similar ones and a draw of the others.
SMILES,ERa coact inh,EphB4 antag,ERa coact pot,ERb coact inh
CC1(C)Cc2c(sc3c4nnnn4c4nnnn4c23)CO1,80*,nt,43,6
C=CCn1c(COc2ccccc2-c2ccccc2)nnc1SCC(=O)NC(=O)NCc1ccco1,-2,-1,91,7
Cc1cc2cc(CNC(=O)c3ccc(S(=O)(=O)N4CCOCC4)cc3)ccc2n1C,1,1,276*[fluorescence artefact?],28
O=C(Nc1ccccc1C(=O)N1CCOCC1)c1ccco1,-7,-5,104,9
O=C(Nc1nc(-c2ccccn2)cs1)c1ccc(Br)s1,-12,6,473*,-11
COc1ccc(OC)c(/C=N\NC(=O)CSc2nnc(CCCc3ccc(OC)c(C)c3)o2)c1,nt,1,nt,nt
CCCCn1c2nc3ccccc3nc2c2c(=N)oc(C)nc21,7,nt,314*[fluorescence artefact?],32
Cc1cc(C)nc(NS(=O)(=O)c2ccc(NC(=O)c3ccco3)cc2)n1,-5,5,102,69*[fluorescence artefact?]
O=c1cc(-c2ccccc2)nc2n1Cc1ccccc1-2,34,11,75,55*[fluorescence artefact?]
CSc1nc2nccc(-c3ccc(Oc4ccccc4)cc3)n2n1,8,-1,72,1
Cn1nc(CC(=O)Nc2ccc(N3CCN(C(=O)OC(C)(C)C)CC3)cc2)c2ccccc2c1=O,72*[fluorescence artefact?],nt,68,39
CCOC(=O)c1c(C)sc2c1N(C(C)=O)c1cc(Cl)ccc1S2,-4,4,85,-12
Cc1nc2cc(-c3ccccc3)nn2c(C)c1CCC(=O)NCc1ccco1,80*[fluorescence artefact?],-9,98,10
CCOC(=O)Cn1nc(C)c2c1CCCC2=O,-8,4,102,-6
O=c1[nH]c2ccc(Br)cc2c(-c2ccccc2)c1N1CCOCC1,30,5,429*[fluorescence artefact?],19
COc1ccc(N(CC(=O)NCc2ccco2)S(=O)(=O)c2ccc(OC)c(OC)c2)cc1,2,nt,94,54*[fluorescence artefact?]
CCC(Sc1nc(C)cc(=O)[nH]1)C(=O)Nc1nc2c(s1)CCCC2 (stereo not given),-3,-1,106,-2
O=C(OCCN=C1NS(=O)(=O)c2ccccc21)C1CC(=O)N(c2ccc3ccccc3c2)C1 (stereo not given),2,-1,101,4
COC(=O)c1ccc(CSc2nc3c(cnn3-c3ccc(F)cc3)c(=O)[nH]2)o1,-21,1,517*,21
CN(C)c1ccc(NC(=O)CN2CCN(CC(=O)Nc3ccc(F)cc3)CC2)cc1,16,nt,64,54*[fluorescence artefact?]
O=C(COC(=O)c1cccnc1SCC(=O)NCc1ccccc1)NCc1ccccc1,3,0,252*[fluorescence artefact?],11
Cc1ccc(SCc2cc(=O)[nH]c(/N=C(\N)Nc3ccc(C)c(C)c3)n2)cc1,nt,-3,nt,nt
O=C(Nc1cccc2cccc(NC(=O)c3ccco3)c12)c1ccco1,22,4,62,52*
O=C1C2C3C=CC(C3)C2C(=O)N1CNc1ccc(O)cc1 (stereo not given),61*[fluorescence artefact?],nt,47,87*[fluorescence artefact?]
CS(=O)(=O)N(CC(=O)NCc1ccncc1)c1cc(Cl)cc(Cl)c1,22,-1,96,15
SMILES,ERa coact inh,EphB4 antag,ERa coact pot,ERb coact inh
CCOC(=O)c1c(NC(=O)CC2SC(N)=NC2=O)sc2c1CCCC2 (stereo not given),nt,-7,nt,nt
Oc1ccc(-c2nc3ccccn3c2NCc2ccco2)cc1,-8,1,111,9
COc1ccc(C2C(C#N)=C(N)Oc3n[nH]c(C)c32)cc1Cn1nnc2ccccc21 (stereo not given),1,3,112,7
O=C(CSc1n[nH]c(-c2ccccc2)n1)c1ccc(O)c(O)c1,67*[fluorescence artefact?],nt,49,77*[fluorescence artefact?]
CCCc1nc(S(=O)(=O)Cc2ccc(Cl)cc2Cl)n[nH]1,-3,-4,121,-3
Cc1ccc2nc(-c3ccc(NC(=O)c4ccco4)cc3)[nH]c2c1,59*[fluorescence artefact?],-8,176,36
CCn1cc(/C=N/NS(=O)(=O)c2ccc(OC)cc2)c(C)n1,nt,3,nt,nt
CN(C)CCNC(=O)C12CC3(C)CC(C)(CC(C)(C3)C1)C2,0,1,98,1
c1ccc(-c2csc(N3CCCCCC3)n2)cc1,-2,7,79,5
Cc1ccc(S(=O)(=O)Cc2ccc(C(=O)NCc3ccc4c(c3)OCO4)o2)cc1,51*,-1,62,43
O=C(c1cc(-c2cccs2)nc2ccccc12)N1CCN(S(=O)(=O)c2ccccc2)CC1,1,4,201*[fluorescence artefact?],17
CCOc1ccc2nc(SCC(=O)N(C)C)[nH]c2c1,3,4,123,-2
C=CCSC1=N/C(=C\C=C\c2ccco2)C(=O)S1,78*,-3,63,64*
CCCSc1nc2c(cnn2-c2ccc(Cl)cc2)c(=O)[nH]1,nt,-6,nt,nt
CC(=O)CCc1c(C)c2cccc(C)c2[nH]c1=O,4,nt,95,82*[fluorescence artefact?]
O=C(COC(=O)c1ccccc1NC(=O)c1ccco1)NCC1CCCCC1,nt,4,nt,nt
N#CC1=C(N)SC(N)=C(C#N)C1CCC1CCCCC1,15,-2,242*,11
COc1ccc(S(=O)(=O)c2c(N)n(Cc3ccco3)c3nc4ccccc4nc23)cc1,83*[fluorescence artefact?],5,37,78*[fluorescence artefact?]
Cc1cccc(C)c1-n1c(SCC(=O)NCc2ccco2)nc2ccccc2c1=O,6,5,102,-5
CC(=O)Nc1ccc(S(=O)(=O)NCCSCc2ccc(Cl)cc2Cl)cc1,nt,0,nt,nt
Clc1cccc(-c2ccc(/C=N/n3cnnc3)o2)c1Cl,51*[fluorescence artefact?],2,118,31
COc1ccc(CCNS(=O)(=O)c2ccc3c(c2)n(C)c(=O)c(=O)n3C)cc1OC,nt,2,nt,nt
O=C(Cn1nnc(-c2ccc(N3CCOCC3)cc2)n1)OC1CCCCC1,2,-7,208*,-3
CCCCNC(=O)Nc1ccon1,-3,-5,104,99*[fluorescence artefact?]
CCc1ccc(Nc2nc(N)nc(CSc3nnnn3-c3ccccc3)n2)cc1,41,-4,312*,41
SMILES,ERa coact inh,EphB4 antag,ERa coact pot,ERb coact inh
CC(C)CSc1nc2c(c(=O)[nH]c(=O)n2C)n1CCc1ccccc1,-6,-4,111,4
Cc1onc(-c2ccccc2)c1-c1n[nH]c(=S)n1-c1ccccc1,-9,5,90,-13
CCOc1cccc(C(=O)Nc2cccc(-c3nnc(-c4ccc(C)cc4)o3)c2)c1,68*[fluorescence artefact?],-5,158,60*[fluorescence artefact?]
Cn1c(=O)c2c3c(sc2n2c(SCC(N)=O)nnc12)CC(C(C)(C)C)CC3 (stereo not given),-11,-2,78,-24
O=C1c2ccccc2C(=O)N1CCCOc1ccccc1,19,-8,103,17
CCOC(=O)c1cnc(Nc2nc3ccccc3o2)nc1CSc1ncccn1,55*,12,212*[fluorescence artefact?],3
CCOC(=O)c1c(Nc2nc(C)c(C(=O)NC)s2)sc(C)c1C,69*,1,97,19
O=c1cc(CN2CCN(c3ccccc3)CC2)c2cc(O)c(-c3ccccc3)cc2o1,79*[fluorescence artefact?],-5,84,35
Cc1cc(C)n(-c2nc3ccccc3c(=O)n2OCC(N)=O)n1,-3,-9,97,-7
N#CC1=C(N)n2c(s/c(=C\c3ccco3)c2=O)=C(C#N)C1c1ccco1 (stereo not given),75*[fluorescence artefact?],-3,36,67*[fluorescence artefact?]
COc1ccc(OC)c(C2/C(=C(/O)c3ccc(C)cc3)C(=O)C(=O)N2Cc2ccco2)c1 (stereo not given),96*[fluorescence artefact?],nt,85,9

# Screens from PubChem BioAssay.
